# Compound activity as filed in PubChem BioAssay.
# NIH3T3 tox = Cytotoxic Profiling in NIH 3T3 Cell Line of Diverse Libraries Using Quantitative High-Throughput Screening; NIH 3T3 viability, CellTiter-Glo ATP luminescence, 48-72 h; Potency, µM (titrated, usually from 96.7 µM), inactives show at the highest dose activity change, negative = cytotoxicity, most hits filed as inhibitors; 4.3% of 94,000 active; further: nearly all actives have a fitted effect of over 55% in size
#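 First NIH 3T3 cells are plated at 400 cells/well; next compound is pinned in; then plates incubate 48 or 72 hr at 37 °C; finally CellTiter-Glo is added and luminescence read after 10 min.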
# NPR1 antag = Natriuretic polypeptide receptor (hNpr1) antagonism - Primary qHTS; 1.6% of 76,000 active; Atrial natriuretic peptide receptor 1 (Homo sapiens), P16066; HEK293 hNpr1 GloSensor cGMP, ANP-stimulated luminescence; Potency, µM (titrated, usually from 46.3 µM), without a hit: top-dose activity change, negative = inhibition, hits mostly inhibitors; calls by dose curve; further: nearly all actives have a fitted effect of over 60% in size
# Target sequence (P16066 whole entry, looked up): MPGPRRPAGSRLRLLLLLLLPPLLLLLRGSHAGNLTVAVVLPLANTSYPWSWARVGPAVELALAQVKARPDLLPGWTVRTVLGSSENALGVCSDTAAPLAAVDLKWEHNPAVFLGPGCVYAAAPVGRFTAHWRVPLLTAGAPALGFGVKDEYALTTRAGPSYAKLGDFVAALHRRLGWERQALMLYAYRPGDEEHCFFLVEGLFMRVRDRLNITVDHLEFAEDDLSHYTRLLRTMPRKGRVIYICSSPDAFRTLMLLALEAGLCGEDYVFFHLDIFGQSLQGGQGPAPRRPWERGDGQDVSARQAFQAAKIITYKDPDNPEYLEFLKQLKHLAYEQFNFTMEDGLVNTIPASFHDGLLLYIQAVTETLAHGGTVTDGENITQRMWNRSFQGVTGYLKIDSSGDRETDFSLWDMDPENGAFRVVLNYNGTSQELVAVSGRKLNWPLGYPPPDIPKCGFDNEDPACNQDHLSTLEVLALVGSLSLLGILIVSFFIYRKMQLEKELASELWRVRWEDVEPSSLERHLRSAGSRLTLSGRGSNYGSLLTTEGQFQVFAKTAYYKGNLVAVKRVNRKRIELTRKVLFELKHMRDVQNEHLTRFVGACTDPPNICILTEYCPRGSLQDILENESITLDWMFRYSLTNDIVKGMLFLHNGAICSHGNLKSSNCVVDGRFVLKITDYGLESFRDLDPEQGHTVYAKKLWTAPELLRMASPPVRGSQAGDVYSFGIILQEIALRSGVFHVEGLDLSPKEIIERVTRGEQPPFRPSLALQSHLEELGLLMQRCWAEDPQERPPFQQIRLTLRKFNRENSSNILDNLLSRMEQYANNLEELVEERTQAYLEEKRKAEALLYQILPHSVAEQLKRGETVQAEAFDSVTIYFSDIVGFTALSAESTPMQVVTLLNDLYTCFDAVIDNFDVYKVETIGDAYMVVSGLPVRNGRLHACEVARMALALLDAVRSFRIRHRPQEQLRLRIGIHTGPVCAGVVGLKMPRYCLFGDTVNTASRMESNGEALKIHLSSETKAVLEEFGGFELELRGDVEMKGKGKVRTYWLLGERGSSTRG
#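 HEK293 cells stably expressing human Npr1 and cGMP GloSensor pGS-40F, loaded 2 h with 2% GloSensor reagent, given compound 30 min at room temperature. Luminescence read before and 20 min after 0.1 nM hNppA.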
# Luciferase inh = Firefly luciferase inhibition profiling of diverse chemical library using quantitative high-throughput screening; purified P. pyralis luciferase, luminescence, biochemical; Luciferin 4-monooxygenase (Photinus pyralis), P08659; Potency, µM (top dose mostly 115 µM), most hits filed as inhibitors; AID 1347043, 2019; 2.5% of 76,000 active; further: nearly all actives have a fitted effect of over 65% in size
#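 Purified P. pyralis luciferase (10nM final) in 50mM Tris acetate pH 7.5, 10mM Mg acetate, 0.01% Tween-20, 0.05% BSA with 10uM D-luciferin and 10uM ATP. Compounds titrated qHTS. Luminescence imaged on CCD.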
# HEK293 tox = Cytotoxic Profiling in HEK 293 Cell Line of Diverse Libraries Using Quantitative High-Throughput Screening | Potency, µM (titrated, usually from 115 µM), for the others: at the highest dose activity change, negative = cytotoxicity, most hits filed as inhibitors | HEK 293 viability, ATP luminescence (CellTiter-Glo), 48-72 h | 6.6% of 94,000 active; further: nearly all actives have a fitted effect of over 60% in size
#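 Cytotoxicity was scored by loss of ATP-coupled luminescence (CellTiter-Glo) in HEK 293 cells. Compound treatment ran 48 or 72 hr at 37 degree Celsius, 5% CO2, 95% humidity.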
# GPT2 inh = Primary qHTS assay for inhibitors of Glutamate pyruvate transaminase 2 (GPT2); Recombinant GPT2, coupled pyruvate oxidase/HRP Amplex Red fluorescence; Alanine aminotransferase 2 (Homo sapiens), Q8TD30; Potency, µM (top dose mostly 57.7 µM), for the others: at the highest dose activity change, negative = inhibition, most hits filed as inhibitors; 0.25% of 100,000 active; AID 1671188, 2021; further: nearly all actives have a fitted effect of over 60% in size
#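 Fluorescence read-out: pyruvate from GPT2 turnover coupled to pyruvate oxidase, HRP and Amplex Red (0.2mM ThPP, 0.2U/mL PO and HRP, 50uM Amplex final). Substrates 250uM a-KG, 2mM L-alanine; enzyme 10ng/uL; 30 min RT.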
# Starred values were filed as active, the others as inactive; i = inactive; ? = inconclusive; . = not tested or not shown; ! = not confirmed by another sample; [ ] = dose if it differs, or a comment. The list is not random: actives were taken first. Their share in the collection is about 10%. Unless noted, the call rests on the fitted dose curve; in most records, active means well fitted curve in the direction sought with a large enough effect; inconclusive means small, poorly fitted or top-dose-only effect, or another doubt; inactive means no such curve, though single readings can be large; an effect the other way counts as inactive or inconclusive. On the % scale 0 is the no-effect control and ±100 the full control effect; potency means the concentration at half of the fitted maximal effect.
SMILES,NIH3T3 tox,NPR1 antag,Luciferase inh,HEK293 tox,GPT2 inh
CCC1Oc2ccc(NC(=O)COC)cc2CN(Cc2ccc(Cl)cc2)C1=O (centres undefined),?,-15.7%,i,?,3.7%
O=C(NC1CCN(c2ccnc3ccnn23)C1)c1ccc(C(F)(F)F)cc1 (centres undefined),?,.,.,?,-14.2%
COc1ccccc1Oc1ncccc1CNC(=O)c1ccccc1SC,-16.3%,-2.9%,31.6µM*,?,i
O=C(Cc1cccc(F)c1)N1CCC(N2C(=O)C3(CCCCC3)C2c2ccccc2)CC1 (centres undefined),?,.,.,?,-8.6%
COc1ccc2c(c1)c(CN1CCCCCCN(C)C(=O)[C@@H]3CCC[C@@H]31)cn2C,28.2µM*,-13.3%,i,35.5µM*,i
Cc1cccc(-c2cccc(CN3CCC(NC(=O)C4CC4)CC3)c2)c1,?,.,.,?,i
CCCCOc1ccc(C(=O)N2CCC[C@H]2c2nc(-c3ccc(C)cc3)no2)cc1,35.5µM*,-24.1%,i,22.4µM*,?
O=C(NCCc1ccccn1)c1nc(-c2ccccc2)cc2[nH]ccc12,?,-21.9%[70.6 µM],?,79.4µM*,-3.2%[88.5 µM]
O=C(c1ccc(OCCN2CCCCC2)cc1)c1c(-c2ccc(O)cc2)sc2cc(O)ccc12,.,.,.,.,8.91µM*!
CC(C)(C)c1ccc(-c2cc(C[C@H]3CNCC[C@H]3CC(=O)Nc3ccccc3)no2)cc1,?,-10.5%[70.6 µM],i,?,-8.1%[88.5 µM]
O=C1CCC2(CCCN(c3nc4ccccc4s3)C2)CN1Cc1cccnc1 (centres undefined),1.7%,6.5%,i,4.3%,?
COc1cccc(-c2ccc(C(=O)N3CCC(NC(=O)c4ccccc4)CC3)cc2)c1,?,.,.,44.7µM*,i
O=C(Nc1cccc(-c2nnc3n2CCCC3)c1)c1cc(C2CC2)[nH]n1,-23.6%,?,20µM*,-7.2%,i
O=C(C1CCCC1)N1CCn2c(nnc2-c2ccccc2)C1,-30.8%[138 µM],5.0%[70.6 µM],i,-10.6%[172 µM],i
CC(C)c1ccc(S(=O)(=O)N2CCCC2Cc2noc(Cc3ccccc3)n2)cc1 (centres undefined),?,.,.,25.1µM*,i
CN(C)C(=O)N1CCCC(c2nn(-c3ccccn3)c(=O)[nH]2)C1 (centres undefined),4.3%[138 µM],.,.,-3.4%[172 µM],2.1%[88.5 µM]
O=C(CN1C(=O)NC(c2ccc(Cl)cc2)C2=C1COC2=O)Nc1ccc2c(c1)CCC2 (centres undefined),25.1µM*,-29.0%,i,22.4µM*,4.4%
COc1ccc(-c2ccc3ncn(C4CC4)c(=O)c3n2)cc1OC,39.8µM*,3.5%[70.6 µM],63.1µM*,?,2.9%[88.5 µM]
COc1ccc(-c2ccccc2C(=O)NCc2ccccn2)nn1,-7.4%[138 µM],.,.,i,.
O=C(COc1ccc(-c2nnc3n2CCCC3)cc1)Nc1ccc(Cl)cc1,-5.4%,1.2%,i,-21.7%,-3.5%
CCOc1ccccc1NC(=O)Cn1c(N2CCc3ccccc3C2)nc(C)cc1=O,?,?,i,?,-8.1%
CCC1Oc2ccc(NC(=O)c3ccccc3F)cc2CN(CCc2ccc(OC)c(OC)c2)C1=O (centres undefined),39.8µM*,-1.4%,i,?,i
COCCN(C)C(=O)c1ccc2c(c1)C1(CCN(CC3CC3)C1)CN2Cc1ccccc1 (centres undefined),?,-0.4%[70.6 µM],i,?,-11.4%[88.5 µM]
CCOc1cccc(CNC(=O)C2Cn3cccc3C(=O)N2Cc2ccccc2)c1 (centres undefined),?,-13.0%,i,-31.0%,i
Cc1noc(C)c1[S+](=O)([O-])N1CCC2(CCN(Cc3cccs3)c3ccccc3O2)CC1,?,-18.9%,i,?,-9.8%
SMILES,NIH3T3 tox,NPR1 antag,Luciferase inh,HEK293 tox,GPT2 inh
O=C(c1nc(-c2cccc(C(F)(F)F)c2)c2ccccn12)N1CCCC1,?,-9.4%,i,39.8µM*,-24.5%
CN(C)c1cccc(-c2cnc(Nc3ccc4c(c3)OCCO4)c3c2CCO3)c1,-22.6%[138 µM],?,3.55µM*,?,i
O=C(NC1CCN(CCn2nc3n(c2=O)CCCC3)C1)c1cccc(Cl)c1 (centres undefined),i,.,.,i,.
O=C(NCCCc1ccccc1)c1n[nH]c2c1CN(C(=O)c1c(F)cccc1F)CC2,?,0.0%,i,17.8µM*,?
O=C(Cc1cccs1)Nc1ccc2c(N3CCCCC3)ncnc2c1,?,?,i,?,1.0%
O=C(c1cccc(F)c1)N1CCCC(Cc2noc(-c3ccccc3)n2)C1 (centres undefined),31.6µM*,-9.0%,i,?,-35.6%
Cc1ccc2nc(CO[C@H]3CN(C(=O)C4CCOCC4)C[C@H]3F)[nH]c2c1,2.6%[138 µM],-2.6%[70.6 µM],i,-8.3%[172 µM],?
COc1cccc(-c2cccc(C(=O)N3CCN(C(=O)c4cccc(Cl)c4)CC3)c2)c1,?,.,.,?,i
CC(=O)NC1CCN(c2ccc3nnc(C4CC4)n3n2)C1 (centres undefined),?,.,.,-8.3%[172 µM],.
Cc1cc(C)n(CCC(=O)N2CCC3(CC2)CC(OCC2CC2)CCO3)n1 (centres undefined),-15.4%,6.1%,i,13.3%,-5.1%
COc1cc(OC)cc(C(=O)N2CCC3(CC2)NC(=O)N(c2cccc(F)c2)N3)c1,?,-1.2%,i,?,?
Cc1ccc2oc([C@H]3CCN(Cc4ccccn4)C3)nc2c1,?,-16.7%[70.6 µM],?,?,?
O=C(NCc1nnc2c(-c3nc(C4CC4)no3)cccn12)c1ccccc1Cl,-17.5%,1.6%,i,-19.9%,i
COCCNC(=O)c1ccc(OC2CCN(Cc3cccc(SC)c3)CC2)c(Cl)c1,?,-11.9%,i,?,i
Cc1ccc(-n2nc(C)c([C@@H]3C=C[C@@H](NC(=O)NC4CCCCC4)C3)c2C)cc1Cl,?,-19.7%[70.6 µM],8.91µM*,?,-9.6%[88.5 µM]
O=C(Nc1ccc(Cl)cc1Cl)c1cccn2cncc12,?,-19.3%[70.6 µM],44.7µM*,?,i
Cc1noc(C)c1-c1cc2cc(CN3CCN(C)CC3)oc2c(NC2CCN(C)CC2)n1,89.1µM*,1.6%[70.6 µM],i,?,-7.8%[88.5 µM]
O=C(c1ccc2oc(-c3ccc(C(F)(F)F)cc3)nc2c1)N1CCOCC1,?,-13.8%,i,?,i
